Laboratory results as given in PubChem BioAssay AID1159580 (chemical genetic matrix, 2015).
In all, about 5,500 compounds went through this assay and about 2,000 (36%) were called active. Inconclusive results (about 18%) are left out. Rule as the data show it: active = normalized growth mostly below about 0.91 (no sharp cut-off); inconclusive = no clear call, values can overlap the other calls; inactive = mostly above about 0.92. The list shows a part of the results.

Assay: chemical genetic growth profiling, strain panel (AID 1159580);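 also: tested at 20 µM; growth read once vehicle control cultures reached saturation at 30 °C; 1 = growth at the plate median or of vehicle wells; lower values mean less growth of the strain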
Details: growth OD
[1] = S. cerevisiae deletion strains, locus YDL101C, strain DUN1, active compounds read low
[2] = S. cerevisiae deletion strains, locus YHR030C, strain SLT2, active compounds read low

Measured: normalized growth

O=C(NCCSCc1cccc(C(F)(F)F)c1)c1ccc(Cl)cc1
active: [2] 0.614 | S. cerevisiae deletion strains, locus YLR113W, strain HOG1, active compounds read low 0.736 | S. cerevisiae deletion strains, locus YPL256C, strain CLN2, active compounds read low 0.797
inactive: S. cerevisiae deletion strains, locus YAR019C, strain CDC15, active compounds read low 0.968 | S. cerevisiae deletion strains, locus YBL105C, strain PKC1, active compounds read low 0.965 | S. cerevisiae deletion strains, locus YBR135W, strain CKS1, active compounds read low 0.953 | S. cerevisiae deletion strains, locus YBR136W, strain MEC1, active compounds read low 0.979 | S. cerevisiae deletion strains, locus YBR160W, strain CDC28, active compounds read low 0.964 | S. cerevisiae deletion strains, locus YDL017W, strain CDC7, active compounds read low 0.971 | S. cerevisiae deletion strains, locus YDL028C, strain MPS1, active compounds read low 0.947 | [1] 0.975 | S. cerevisiae deletion strains, locus YDL108W, strain KIN28, active compounds read low 0.961 | S. cerevisiae deletion strains, locus YDL132W, strain cdc53, active compounds read low 0.96 | S. cerevisiae deletion strains, locus YDL214C, strain PRR2, active compounds read low 0.891 | S. cerevisiae deletion strains, locus YDR052C, strain DBF4, active compounds read low 0.982 | S. cerevisiae deletion strains, locus YDR054C, strain cdc34, active compounds read low 0.955 | S. cerevisiae deletion strains, locus YDR226W, strain ADK1, active compounds read low 0.973 | S. cerevisiae deletion strains, locus YDR477W, strain SNF1, active compounds read low 0.894 | S. cerevisiae deletion strains, locus YER123W, strain YCK3, active compounds read low 0.851 | S. cerevisiae deletion strains, locus YER133W, strain GLC7, active compounds read low 0.916 | S. cerevisiae deletion strains, locus YFL009W, strain cdc4, active compounds read low 0.961 | S. cerevisiae deletion strains, locus YFL029C, strain CAK1, active compounds read low 0.965 | S. cerevisiae deletion strains, locus YFR003C, strain YPI1, active compounds read low 0.964 | S. cerevisiae deletion strains, locus YFR019W, strain FAB1, active compounds read low 0.964 | S. cerevisiae deletion strains, locus YFR028C, strain CDC14, active compounds read low 0.965 | S. cerevisiae deletion strains, locus YGR040W, strain KSS1, active compounds read low 0.905 | S. cerevisiae deletion strains, locus YGR052W, strain FMP48, active compounds read low 0.826 | S. cerevisiae deletion strains, locus YGR092W, strain DBF2, active compounds read low 0.733 | S. cerevisiae deletion strains, locus YHR079C, strain IRE1, active compounds read low 0.72 | S. cerevisiae deletion strains, locus YHR082C, strain KSP1, active compounds read low 0.871 | S. cerevisiae deletion strains, locus YHR205W, strain SCH9, active compounds read low 0.738 | S. cerevisiae deletion strains, locus YIL147C, strain SLN1, active compounds read low 0.97 | S. cerevisiae deletion strains, locus YJL095W, strain BCK1, active compounds read low 0.743 | S. cerevisiae deletion strains, locus YJL128C, strain PBS2, active compounds read low 0.887 | S. cerevisiae deletion strains, locus YJL157C, strain FAR1, active compounds read low 0.918 | S. cerevisiae deletion strains, locus YJR016C, strain ILV3, active compounds read low 0.959 | S. cerevisiae deletion strains, locus YJR066W, strain TOR1 (second series), active compounds read low 0.897 | S. cerevisiae deletion strains, locus YJR066W, strain TOR1, active compounds read low 0.769 | S. cerevisiae deletion strains, locus YKL048C, strain ELM1, active compounds read low 0.963 | S. cerevisiae deletion strains, locus YKL067W, strain YNK1, active compounds read low 0.864 | S. cerevisiae deletion strains, locus YKL101W, strain HSL1, active compounds read low 0.917 | S. cerevisiae deletion strains, locus YKL193C, strain SDS22, active compounds read low 0.962 | S. cerevisiae deletion strains, locus YKL203C, strain TOR2, active compounds read low 0.988 | S. cerevisiae deletion strains, locus YLR133W, strain CKI1, active compounds read low 0.902 | S. cerevisiae deletion strains, locus YLR403W, strain SFP1, active compounds read low 0.896 | S. cerevisiae deletion strains, locus YML070W, strain DAK1, active compounds read low 0.903 | S. cerevisiae deletion strains, locus YMR001C, strain CDC5, active compounds read low 0.963 | S. cerevisiae deletion strains, locus YMR205C, strain PFK2 (second series), active compounds read low 0.885 | S. cerevisiae deletion strains, locus YMR277W, strain FCP1, active compounds read low 0.951 | S. cerevisiae deletion strains, locus YNL006W, strain LST8, active compounds read low 0.967 | S. cerevisiae deletion strains, locus YNL020C, strain ARK1, active compounds read low 0.896 | S. cerevisiae deletion strains, locus YNL161W, strain CBK1, active compounds read low 0.973 | S. cerevisiae deletion strains, locus YNL183C, strain NPR1, active compounds read low 0.819 | S. cerevisiae deletion strains, locus YNL207W, strain RIO2, active compounds read low 0.969 | S. cerevisiae deletion strains, locus YNL222W, strain SSU72, active compounds read low 0.965 | S. cerevisiae deletion strains, locus YNL307C, strain MCK1 (second series), active compounds read low 0.86 | S. cerevisiae deletion strains, locus YOL078W, strain AVO1, active compounds read low 0.963 | S. cerevisiae deletion strains, locus YOL136C, strain PFK27, active compounds read low 0.896 | S. cerevisiae deletion strains, locus YOR061W, strain CKA2, active compounds read low 0.849 | S. cerevisiae deletion strains, locus YOR119C, strain RIO1, active compounds read low 0.916 | S. cerevisiae deletion strains, locus YOR231W, strain MKK1, active compounds read low 0.764 | S. cerevisiae deletion strains, locus YOR329C, strain SCD5, active compounds read low 0.965 | S. cerevisiae deletion strains, locus YPL031C, strain PHO85, active compounds read low 0.892 | S. cerevisiae deletion strains, locus YPL153C, strain RAD53, active compounds read low 0.892 | S. cerevisiae deletion strains, locus YPL204W, strain HRR25, active compounds read low 0.886 | S. cerevisiae deletion strains, locus YPL209C, strain IPL1, active compounds read low 0.968 | S. cerevisiae deletion strains, locus YPR025C, strain CCL1, active compounds read low 0.957 | S. cerevisiae deletion strains, locus YPR106W, strain ISR1, active compounds read low 0.947 | S. cerevisiae deletion strains, locus YPR111W, strain DBF20, active compounds read low 0.93 | S. cerevisiae deletion strains, strain NNK1, active compounds read low 0.954 | S. cerevisiae deletion strains, strain TSCII, active compounds read low 0.959

CCCCNC(=O)NCCSCc1ccco1
inactive: S. cerevisiae deletion strains, locus YAL013W, strain DEP1, active compounds read low 1.01 | S. cerevisiae deletion strains, locus YBR229C, strain ROT2, active compounds read low 0.986 | [1] 0.982 | S. cerevisiae deletion strains, locus YDL134C, strain PPH21, active compounds read low 0.993 | S. cerevisiae deletion strains, locus YDR150W, strain NUM1, active compounds read low 1 | S. cerevisiae deletion strains, locus YEL061C, strain CIN8, active compounds read low 0.98 | S. cerevisiae deletion strains, locus YGR078C, strain PAC10, active compounds read low 0.994 | [2] 1.02 | S. cerevisiae deletion strains, locus YHR087W, strain rtc3, active compounds read low 0.99 | S. cerevisiae deletion strains, locus YJR043C, strain POL32, active compounds read low 1.01 | S. cerevisiae deletion strains, locus YJR075W, strain HOC1, active compounds read low 1.01 | S. cerevisiae deletion strains, locus YLR039C, strain RIC1, active compounds read low 1 | S. cerevisiae deletion strains, locus YLR058C, strain SHM2 (second series), active compounds read low 0.991 | S. cerevisiae deletion strains, locus YLR085C, strain ARP6, active compounds read low 0.943 | S. cerevisiae deletion strains, locus YLR262C, strain YPT6, active compounds read low 1.02 | S. cerevisiae deletion strains, locus YML094W, strain GIM5, active compounds read low 0.988 | S. cerevisiae deletion strains, locus YMR219W, strain ESC1, active compounds read low 0.989 | S. cerevisiae deletion strains, locus YMR263W, strain SAP30, active compounds read low 0.996 | S. cerevisiae deletion strains, locus YNL128W, strain TEP1, active compounds read low 0.987 | S. cerevisiae deletion strains, locus YNL153C, strain GIM3, active compounds read low 1.01 | S. cerevisiae deletion strains, locus YNL298W, strain CLA4 (second series), active compounds read low 0.984 | S. cerevisiae deletion strains, locus YNL322C, strain KRE1, active compounds read low 0.99 | S. cerevisiae deletion strains, locus YNR030W, strain Alg12, active compounds read low 0.998 | S. cerevisiae deletion strains, locus YPL055C, strain LGE1, active compounds read low 1 | S. cerevisiae deletion strains, locus YPL241C, strain CIN2, active compounds read low 0.988 | S. cerevisiae deletion strains, locus YPR135W, strain CTF4, active compounds read low 1.05 | S. cerevisiae strains, strain wild type, active compounds read low 0.98
